Test results as given in the supplement of paper PMC11732987, “Enantioselective OTUD7B fragment discovery through chemoproteomics screening and high-throughput optimisation” (Communications Chemistry, 2025).

How the values were obtained:
Experiment in all cases: log2 ratio of Biotin-Ahx-Ub-VS probe labelling (fragment/DMSO); higher = less target engagement (more negative = stronger competition), active = hit call of the paper (q ≤ 0.05, log2 ratio ≤ -1)
Conditions in all cases: compound concentration: 200 uM; treatment time: 3 h
USP19 = target: T1, USP19 (UniProt O94966)
T1 sequence (whole entry): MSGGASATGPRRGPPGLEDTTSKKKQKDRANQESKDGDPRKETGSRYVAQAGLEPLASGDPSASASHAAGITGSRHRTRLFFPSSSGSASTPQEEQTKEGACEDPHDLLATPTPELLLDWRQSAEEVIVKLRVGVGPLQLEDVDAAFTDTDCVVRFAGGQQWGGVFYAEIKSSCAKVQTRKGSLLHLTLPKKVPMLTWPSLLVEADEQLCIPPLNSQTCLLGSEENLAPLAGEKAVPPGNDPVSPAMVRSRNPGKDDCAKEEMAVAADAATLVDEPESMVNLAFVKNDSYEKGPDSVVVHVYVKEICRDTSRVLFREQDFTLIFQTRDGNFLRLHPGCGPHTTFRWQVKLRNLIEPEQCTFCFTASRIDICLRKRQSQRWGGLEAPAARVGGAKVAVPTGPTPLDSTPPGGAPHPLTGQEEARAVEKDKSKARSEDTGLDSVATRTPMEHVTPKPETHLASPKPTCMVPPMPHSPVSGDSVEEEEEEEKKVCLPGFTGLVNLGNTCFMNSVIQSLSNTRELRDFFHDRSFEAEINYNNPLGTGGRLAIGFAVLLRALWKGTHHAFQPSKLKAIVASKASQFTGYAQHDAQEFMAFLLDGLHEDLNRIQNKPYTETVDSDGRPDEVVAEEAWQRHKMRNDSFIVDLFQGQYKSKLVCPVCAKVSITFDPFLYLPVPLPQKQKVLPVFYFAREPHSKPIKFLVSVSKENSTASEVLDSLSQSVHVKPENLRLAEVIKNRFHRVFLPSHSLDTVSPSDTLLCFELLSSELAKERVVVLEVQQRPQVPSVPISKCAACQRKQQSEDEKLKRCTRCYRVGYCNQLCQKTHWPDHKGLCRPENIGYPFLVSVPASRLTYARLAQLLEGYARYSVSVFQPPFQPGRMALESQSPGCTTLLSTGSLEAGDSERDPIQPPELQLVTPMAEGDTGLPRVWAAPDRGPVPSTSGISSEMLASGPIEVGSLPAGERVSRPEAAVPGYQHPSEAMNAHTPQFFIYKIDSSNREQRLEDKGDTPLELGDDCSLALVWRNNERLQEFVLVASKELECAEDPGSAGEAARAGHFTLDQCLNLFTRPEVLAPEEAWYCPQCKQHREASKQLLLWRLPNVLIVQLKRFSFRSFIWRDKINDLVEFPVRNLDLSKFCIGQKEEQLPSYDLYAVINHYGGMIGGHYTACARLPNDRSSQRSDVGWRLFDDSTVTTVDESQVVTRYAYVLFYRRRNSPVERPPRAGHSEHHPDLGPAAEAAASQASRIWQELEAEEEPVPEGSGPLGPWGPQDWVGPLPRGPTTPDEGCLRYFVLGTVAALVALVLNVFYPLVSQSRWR
How it was run: (§1)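 The table lists average log2 ratios of fragment over vehicle, from an unpaired t-test on global-median-normalised Spectronaut label-free quantities. Proteins with ≥2 unique peptides were used. Samples were HEK293T lysate (495 µg) treated in triplicate with fragment at 200 µM or vehicle for 3 h, then with Biotin-Ahx-Ub-VS (0.5 µM final) for 1 h, with labelled DUBs NeutrAvidin-enriched and run by diaPASEF LC-MS/MS.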

USP22 = target: T2, USP22 (UniProt Q9UPT9)
T2 sequence (whole entry): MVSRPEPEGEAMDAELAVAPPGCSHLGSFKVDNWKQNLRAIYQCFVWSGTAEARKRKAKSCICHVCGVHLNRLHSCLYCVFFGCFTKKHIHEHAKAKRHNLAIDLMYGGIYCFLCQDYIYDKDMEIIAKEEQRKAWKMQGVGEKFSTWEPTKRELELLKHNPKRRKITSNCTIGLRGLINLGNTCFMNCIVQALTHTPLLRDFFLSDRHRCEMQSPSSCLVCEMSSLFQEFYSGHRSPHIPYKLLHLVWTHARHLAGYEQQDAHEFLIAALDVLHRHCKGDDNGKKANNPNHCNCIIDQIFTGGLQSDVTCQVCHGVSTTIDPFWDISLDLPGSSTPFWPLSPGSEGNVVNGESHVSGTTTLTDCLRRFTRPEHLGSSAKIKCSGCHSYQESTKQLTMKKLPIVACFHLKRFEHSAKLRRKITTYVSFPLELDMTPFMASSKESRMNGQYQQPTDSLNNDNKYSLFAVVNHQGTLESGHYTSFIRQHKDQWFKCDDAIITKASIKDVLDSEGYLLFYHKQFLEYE
How it was run: as §1

USP24 = USP24 (UniProt Q9UPU5)
How it was run: as §1

USP25 = target: T3, USP25 (UniProt Q9UHP3)
T3 sequence (whole entry): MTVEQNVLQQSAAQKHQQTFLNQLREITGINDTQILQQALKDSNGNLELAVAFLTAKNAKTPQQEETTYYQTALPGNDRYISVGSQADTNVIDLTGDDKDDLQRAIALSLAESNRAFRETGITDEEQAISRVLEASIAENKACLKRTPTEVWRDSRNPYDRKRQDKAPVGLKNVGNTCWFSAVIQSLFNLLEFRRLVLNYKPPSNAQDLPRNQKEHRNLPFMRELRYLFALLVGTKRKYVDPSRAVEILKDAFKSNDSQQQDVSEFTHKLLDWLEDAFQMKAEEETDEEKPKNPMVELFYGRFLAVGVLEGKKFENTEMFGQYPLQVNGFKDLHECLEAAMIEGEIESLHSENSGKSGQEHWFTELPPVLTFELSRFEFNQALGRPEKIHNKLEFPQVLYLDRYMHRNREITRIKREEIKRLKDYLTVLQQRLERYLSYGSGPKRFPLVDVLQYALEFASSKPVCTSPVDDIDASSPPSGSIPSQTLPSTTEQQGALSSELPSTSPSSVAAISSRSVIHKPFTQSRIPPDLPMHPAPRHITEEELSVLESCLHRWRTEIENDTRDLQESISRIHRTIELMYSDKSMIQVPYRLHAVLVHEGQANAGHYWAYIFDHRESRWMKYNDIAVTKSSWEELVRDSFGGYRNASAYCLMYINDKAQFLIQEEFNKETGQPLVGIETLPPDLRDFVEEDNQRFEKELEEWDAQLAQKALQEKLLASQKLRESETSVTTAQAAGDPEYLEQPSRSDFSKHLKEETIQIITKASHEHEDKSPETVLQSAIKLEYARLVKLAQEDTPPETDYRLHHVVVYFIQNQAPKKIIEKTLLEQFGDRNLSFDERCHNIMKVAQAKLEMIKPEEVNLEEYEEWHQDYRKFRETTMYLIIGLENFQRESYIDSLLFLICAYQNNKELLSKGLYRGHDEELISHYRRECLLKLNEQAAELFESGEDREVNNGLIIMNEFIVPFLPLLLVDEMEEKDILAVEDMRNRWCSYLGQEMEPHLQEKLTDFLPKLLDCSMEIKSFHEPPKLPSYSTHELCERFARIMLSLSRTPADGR
How it was run: as §1

USP28 = target: T4, USP28 (UniProt Q96RU2)
T4 sequence (whole entry): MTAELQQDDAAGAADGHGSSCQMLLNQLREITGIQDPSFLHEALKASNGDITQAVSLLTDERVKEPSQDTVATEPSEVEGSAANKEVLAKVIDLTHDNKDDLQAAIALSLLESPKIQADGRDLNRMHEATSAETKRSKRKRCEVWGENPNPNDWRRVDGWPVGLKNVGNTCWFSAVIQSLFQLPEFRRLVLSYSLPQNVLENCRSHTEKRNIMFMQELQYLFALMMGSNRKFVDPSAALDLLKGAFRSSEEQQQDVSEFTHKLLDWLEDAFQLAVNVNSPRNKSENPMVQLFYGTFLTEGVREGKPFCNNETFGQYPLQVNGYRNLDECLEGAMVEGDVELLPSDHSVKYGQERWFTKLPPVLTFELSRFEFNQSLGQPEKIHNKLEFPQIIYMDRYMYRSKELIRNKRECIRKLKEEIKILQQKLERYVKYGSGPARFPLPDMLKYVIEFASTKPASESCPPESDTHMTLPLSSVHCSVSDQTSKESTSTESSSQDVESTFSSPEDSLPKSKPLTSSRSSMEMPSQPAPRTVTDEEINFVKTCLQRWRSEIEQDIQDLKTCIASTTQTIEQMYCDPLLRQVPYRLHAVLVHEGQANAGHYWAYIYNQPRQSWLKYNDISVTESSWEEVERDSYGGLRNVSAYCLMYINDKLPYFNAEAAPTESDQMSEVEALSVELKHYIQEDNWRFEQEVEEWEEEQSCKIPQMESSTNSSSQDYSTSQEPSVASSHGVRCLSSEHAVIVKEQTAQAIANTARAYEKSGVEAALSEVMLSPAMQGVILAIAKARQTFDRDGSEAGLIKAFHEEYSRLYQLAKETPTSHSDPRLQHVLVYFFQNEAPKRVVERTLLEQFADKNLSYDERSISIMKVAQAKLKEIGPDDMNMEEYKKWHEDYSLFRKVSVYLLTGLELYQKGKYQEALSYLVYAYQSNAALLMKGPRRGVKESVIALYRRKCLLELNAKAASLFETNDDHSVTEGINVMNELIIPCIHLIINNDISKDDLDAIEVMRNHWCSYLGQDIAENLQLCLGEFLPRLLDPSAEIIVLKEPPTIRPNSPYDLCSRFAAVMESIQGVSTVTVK
How it was run: as §1

Measured: log2 ratio of Biotin-Ahx-Ub-VS probe labelling

USP24, sequence (Q9UPU5 whole entry): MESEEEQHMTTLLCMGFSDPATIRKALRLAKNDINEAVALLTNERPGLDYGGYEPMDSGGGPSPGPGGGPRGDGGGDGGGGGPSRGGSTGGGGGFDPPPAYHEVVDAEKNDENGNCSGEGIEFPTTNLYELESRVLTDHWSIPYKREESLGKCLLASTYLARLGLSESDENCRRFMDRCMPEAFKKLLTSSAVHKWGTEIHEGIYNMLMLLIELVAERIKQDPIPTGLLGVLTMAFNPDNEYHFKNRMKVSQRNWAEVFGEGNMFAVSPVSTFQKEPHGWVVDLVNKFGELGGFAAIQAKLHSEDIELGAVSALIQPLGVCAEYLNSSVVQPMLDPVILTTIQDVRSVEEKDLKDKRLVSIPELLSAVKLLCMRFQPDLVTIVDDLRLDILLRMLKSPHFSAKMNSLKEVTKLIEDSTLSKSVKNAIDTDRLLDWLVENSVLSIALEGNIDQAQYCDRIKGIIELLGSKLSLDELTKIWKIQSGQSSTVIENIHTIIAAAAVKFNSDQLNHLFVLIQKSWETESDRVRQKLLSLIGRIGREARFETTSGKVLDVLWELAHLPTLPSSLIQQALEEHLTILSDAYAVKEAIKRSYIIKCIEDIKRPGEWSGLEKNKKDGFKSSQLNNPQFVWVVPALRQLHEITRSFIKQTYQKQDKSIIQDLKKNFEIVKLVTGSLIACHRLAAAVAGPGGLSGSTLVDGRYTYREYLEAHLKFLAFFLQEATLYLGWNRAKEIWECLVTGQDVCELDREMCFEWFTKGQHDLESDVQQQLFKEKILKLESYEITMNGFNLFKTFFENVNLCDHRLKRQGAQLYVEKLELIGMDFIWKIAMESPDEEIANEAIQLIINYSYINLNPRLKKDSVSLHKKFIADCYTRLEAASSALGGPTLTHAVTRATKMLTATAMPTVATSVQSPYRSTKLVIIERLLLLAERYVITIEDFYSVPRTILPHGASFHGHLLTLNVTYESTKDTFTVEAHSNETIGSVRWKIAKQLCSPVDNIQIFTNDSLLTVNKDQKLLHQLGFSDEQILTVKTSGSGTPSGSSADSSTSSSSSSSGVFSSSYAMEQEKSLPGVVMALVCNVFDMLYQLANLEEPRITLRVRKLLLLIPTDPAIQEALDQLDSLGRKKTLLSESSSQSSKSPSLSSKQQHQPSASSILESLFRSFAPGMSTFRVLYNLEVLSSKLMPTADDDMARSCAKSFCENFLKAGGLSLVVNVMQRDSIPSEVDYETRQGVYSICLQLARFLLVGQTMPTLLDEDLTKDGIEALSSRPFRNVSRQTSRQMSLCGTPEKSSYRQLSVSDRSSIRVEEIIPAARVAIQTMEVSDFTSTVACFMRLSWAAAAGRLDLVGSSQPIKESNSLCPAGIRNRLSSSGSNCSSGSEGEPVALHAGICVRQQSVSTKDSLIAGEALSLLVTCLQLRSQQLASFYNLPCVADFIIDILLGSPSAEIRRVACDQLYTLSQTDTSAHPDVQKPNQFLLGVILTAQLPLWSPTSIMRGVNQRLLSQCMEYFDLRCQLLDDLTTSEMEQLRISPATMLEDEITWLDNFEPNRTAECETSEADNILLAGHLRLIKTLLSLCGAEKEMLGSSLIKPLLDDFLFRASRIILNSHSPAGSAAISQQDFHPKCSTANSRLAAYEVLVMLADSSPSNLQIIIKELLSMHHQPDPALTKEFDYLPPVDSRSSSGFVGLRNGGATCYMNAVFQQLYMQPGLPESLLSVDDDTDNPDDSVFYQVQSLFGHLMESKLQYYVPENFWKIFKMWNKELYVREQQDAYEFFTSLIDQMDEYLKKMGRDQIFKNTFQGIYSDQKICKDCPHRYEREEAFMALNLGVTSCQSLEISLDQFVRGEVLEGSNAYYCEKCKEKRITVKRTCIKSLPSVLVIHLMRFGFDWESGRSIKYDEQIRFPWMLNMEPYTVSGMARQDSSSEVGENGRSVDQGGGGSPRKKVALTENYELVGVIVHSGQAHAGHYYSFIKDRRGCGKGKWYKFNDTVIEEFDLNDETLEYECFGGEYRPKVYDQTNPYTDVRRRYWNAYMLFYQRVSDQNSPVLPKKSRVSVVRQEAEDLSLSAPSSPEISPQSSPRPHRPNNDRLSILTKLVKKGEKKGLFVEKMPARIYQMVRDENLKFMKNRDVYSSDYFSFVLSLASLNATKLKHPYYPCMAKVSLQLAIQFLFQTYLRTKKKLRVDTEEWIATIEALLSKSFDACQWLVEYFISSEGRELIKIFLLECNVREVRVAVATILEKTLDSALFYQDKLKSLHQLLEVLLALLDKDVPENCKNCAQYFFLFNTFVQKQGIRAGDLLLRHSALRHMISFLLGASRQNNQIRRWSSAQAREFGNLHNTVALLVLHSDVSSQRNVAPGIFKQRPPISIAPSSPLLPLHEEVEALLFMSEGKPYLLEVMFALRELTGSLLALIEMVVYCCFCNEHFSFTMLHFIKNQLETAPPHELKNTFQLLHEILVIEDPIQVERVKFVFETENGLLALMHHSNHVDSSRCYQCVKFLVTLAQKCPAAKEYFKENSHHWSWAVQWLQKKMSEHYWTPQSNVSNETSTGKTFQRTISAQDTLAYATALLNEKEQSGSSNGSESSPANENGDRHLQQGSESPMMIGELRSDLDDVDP

Cc1ccc(-c2nnc(C)[nH]2)c(NC(=O)CCl)c1
inactive: USP19 0.0362 | USP22 0.0459 | USP24 -0.204 | USP25 -0.734 | USP28 -0.643
